Measurements taken from PubChem BioAssay (NCATS).
Inconclusive results are not listed. Calls of active or inactive are those of the source. Calls follow the shape of the dose curve; as a rule, active = well fitted curve in the direction sought with a large enough effect; inconclusive = small, poorly fitted or top-dose-only effect, or another doubt; inactive = no such curve, though single readings can be large; an effect the other way counts as inactive or inconclusive.

Assays:
[1] = BET inhibitor-based combinations targeting novel dependencies in MECOM-rearranged (r) AML: OCI-AML3 cell line (AID 2202232); conditions: Potency: OCI-AML3 viability; also: nearly all actives have a fitted effect of over 35% in size
Method in brief: (§1)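 Readout: CellTiter-Glo luminescence. Exposure: 48 h, 11 concentrations, 500 cells/well. Metric: AUC and within-line Z-AUC after DMSO/empty-well normalization.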

[2] = BET inhibitor-based combinations targeting novel dependencies in MECOM-rearranged (r) AML: MV-4-11 cell line (AID 2202233); also: nearly all actives have a fitted effect of over 45% in size
Method in brief: (§2)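 Seeding density was 500 cells/well, and drug exposure lasted 48 hr under standard culture conditions. Read-out used CellTiter-Glo reagent with a 15 min room-temperature incubation before luminescence measurement; AUC and Z-AUC summarize the normalized responses.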

[3] = BET inhibitor-based combinations targeting novel dependencies in MECOM-rearranged (r) AML: HNT-34 cell line (AID 2202234); also: nearly all actives have a fitted effect of over 35% in size
Method in brief: as §2

[4] = BET inhibitor-based combinations targeting novel dependencies in MECOM-rearranged (r) AML: UCSD-AML1 cell line (AID 2202235); also: nearly all actives have a fitted effect of over 40% in size
Method in brief: as §2

[5] = BET inhibitor-based combinations targeting novel dependencies in MECOM-rearranged (r) AML: AML-191 cell line (AID 2202236; also: nearly all actives have a fitted effect of over 35% in size)
Method in brief: as §1

[6] = BET inhibitor-based combinations targeting novel dependencies in MECOM-rearranged (r) AML: AML-194 cell line (AID 2202237; also: nearly all actives have a fitted effect of over 40% in size)
Method in brief: as §1
Potency is read from the fitted curve at half-maximal effect.

| Structure (SMILES) | Potency [1] | Potency [2] | Potency [3] | Potency [4] | Potency [5] | Potency [6] |
| --- | --- | --- | --- | --- | --- | --- |
| C[C@@H](OC[C@@]1(c2ccccc2)CC[C@]2(CCC(=O)N2)CN1)c1cc(C(F)(F)F)cc(C(F)(F)F)c1 | 18.6 µM (active) | 20.9 µM (active) | 18.6 µM (active) | 23.5 µM (active) | 18.6 µM (active) | 26.3 µM (active) |
| COc1cc(-c2cn(C)c(=O)c3cnccc23)c(OC)cc1CN(C)C | 1.18 µM (active) | 4.17 µM (active) | inactive | inactive | inactive | inactive |
| Cc1ccc2nc(NCCN)c3ncc(C)n3c2c1 | 9.34 µM (active) | 4.68 µM (active) | 8.33 µM (active) | 7.42 µM (active) |  | 8.33 µM (active) |
| O=C(CCc1ccc(O)cc1)c1c(O)cc(O)cc1O[C@@H]1O[C@H](CO)[C@@H](O)[C@H](O)[C@H]1O | inactive | inactive | inactive | inactive | inactive |  |
| CC(C)Oc1ccc(-c2nn([C@@H](C)c3oc4ccc(F)cc4c(=O)c3-c3cccc(F)c3)c3ncnc(N)c23)cc1F | 11.8 µM (active) | 16.6 µM (active) | 20.9 µM (active) | inactive |  |  |
| CN1C(C(=O)Nc2ccccn2)=C(O)c2sccc2S1(=O)=O | inactive | inactive | inactive | inactive | inactive | inactive |
| C=CCNC1=C2C[C@@H](C)C[C@H](OC)[C@H](O)[C@@H](C)/C=C(\C)[C@H](OC(N)=O)[C@@H](OC)/C=C\C=C(/C)C(=O)NC(=CC1=O)C2=O | 10.5 µM (active) | 1.86 µM (active) | 11.8 µM (active) | 10.5 µM (active) | 18.6 µM (active) | 16.6 µM (active) |
| N#Cc1ccc(-c2c(-c3ncn[nH]3)sc(N3CCOCC3)c2C#N)c(F)c1 | 5.9 µM (active) | 5.9 µM (active) | 10.5 µM (active) | 1.32 µM (active) |  | 3.32 µM (active) |
| CO[C@@H]1[C@@H](O)[C@H](O)[C@@H](n2c3c(Cl)cccc3c3c4c(c5c6cccc(Cl)c6[nH]c5c32)C(=O)NC4=O)O[C@H]1CO | 1.32 µM (active) | 0.934 µM (active) | 0.59 µM (active) | 1.05 µM (active) | 2.35 µM (active) | 1.32 µM (active) |
| N#Cc1c(N)nc(N)nc1N[C@H](c1nc2c(F)ccc(Cl)c2c(=O)n1-c1cccnc1)C1CC1 | 6.61 µM (active) | 3.32 µM (active) | 16.6 µM (active) | 5.9 µM (active) |  |  |
| CN(C(=O)c1c(O)c2ccccc2n(C)c1=O)c1ccccc1 | inactive | inactive | inactive | inactive |  | inactive |
